# Data taken from PubChem BioAssay (NCI).
# About 79,000 compounds went through this panel and 15% of them were active in at least one assay; those are over-represented in the sample as a whole. The source made the active and inactive calls. Cut-off read from the data, not from the text of the source: active = growth inhibition above about 70%; inactive = the rest.
# Test: NCI Yeast Anticancer Drug Screen. Data for the rad50 strain (AID 155);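 note: 0% = growth of vehicle-only cultures of the same strain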
# Conditions: S. cerevisiae rad50 strain growth inhibition; at 50.0 µM; active compounds read high
# Method in brief: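 Inhibition values express reduced yeast growth in compound-treated cultures relative to vehicle-treated controls.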
row,SMILES,growth inhibition
1,CC(=O)Oc1ccc[nH]c1=O,5.25% (inactive)
2,Nc1nc(N)c(CCCCc2ccc([N+](=O)[O-])cc2)c(N)n1,-1.05% (inactive)
3,O=[N+]([O-])c1ccc(C(O)C(c2ccccc2)S(=O)(=O)N2CCCCC2)cc1 (stereo not given),40.6% (inactive)
4,CC1CC(=O)Nc2ncnc(N)c21 (stereo not given),-25.1% (inactive)
5,CCC(=O)NCCc1ccccc1,-16.2% (inactive)
6,Cc1nc2ccccc2nc1CC(=N)c1ccccc1,24.2% (inactive)
7,COc1ccc(C2C(Cl)C(=O)N2NC(=O)c2ccc(NC(C)=O)cc2)cc1 (stereo not given),-47.9% (inactive)
8,CC1CCC2C1(C)CCC1C2(C)CCC2(C)C3CC(C)(C)CCC3(C)CCC12C (stereo not given),-9.45% (inactive)
9,Cc1cccc(NS(=O)(=O)c2ccc3c(c2)OCCOCCOCCOCCO3)c1,1.65% (inactive)
10,Oc1ccccc1-c1nnc2n1N=C(c1ccc(-c3ccccc3)cc1)CS2,32.5% (inactive)
11,CCCCOCCC1CCNCC1,-46% (inactive)
12,CCOC(CN(C)C)OCC,8.6% (inactive)
13,COc1ccc(N=C2c3cc([N+](=O)[O-])ccc3-c3c2cccc3[N+](=O)[O-])cc1,-5.25% (inactive)
14,C=CCSC(=S)Nc1nc2ccc(C)cc2s1,-19.9% (inactive)
15,NS(=O)(=O)c1ccc(Nc2c3ccccc3nc3cc(Cl)ccc23)cc1,25.6% (inactive)
16,NC(=S)N/N=C1\C(=O)N(CCc2ccccc2)C(=O)C1C(=O)NCCc1ccccc1 (stereo not given),-16.4% (inactive)
17,O=S1(=O)OCCC1C(O)(c1ccccc1)c1ccccc1 (stereo not given),1.7% (inactive)
18,CCN(CC)CC(C)(C)C=O,26.9% (inactive)
19,COC(=O)/C(=C/c1ccc(OC)cc1)C(C(=O)O)=C1CCCCC1,20.2% (inactive)
20,CN(C)S(=O)(=O)c1ccc(CCc2ccc(S(=O)(=O)N(C)C)cc2)cc1,13.6% (inactive)

row,SMILES,growth inhibition
1,COC(=O)/C(C#N)=C(\C)CC(C)C,13.2% (inactive)
2,Nc1ccc2nc(-c3ccccc3)[nH]c2c1,-13.8% (inactive)
3,O=C(CN1C(=O)CC(NC(=O)OCc2ccccc2)C1=O)NCC(=O)Oc1ccc([N+](=O)[O-])cc1 (stereo not given),31.6% (inactive)
4,CCn1c(C)[n+](CCCOS(=O)(=O)[O-])c2ccccc21,2.6% (inactive)
5,CCCCCCCSc1nc2ccc(N=Cc3ccccc3O)cc2s1,-9.8% (inactive)
6,CC1=C(CCC(C)CO)OC2CC3C4CC=C5CC(O)CCC5(C)C4CCC3(C)C12 (stereo not given),19.1% (inactive)
7,COc1ccc(Cl)cc1NC(=O)Oc1ccccc1C(N)=O,-1.05% (inactive)
8,COC(=O)C(=O)[C@@H](O)[C@H](O)[C@@H](O)CO,29.8% (inactive)
9,O=C1C2CCCC2C1(c1ccccc1)c1ccccc1 (stereo not given),-7.25% (inactive)
10,C=C1C(=O)OC2CC(C)C3CC(OCCCl)OC(OCCCl)C3(C)CC12 (stereo not given),13.8% (inactive)
11,CCC(O)C1CCCCC1O (stereo not given),-8.95% (inactive)
12,c1ccc(-c2nnc3nn4c(-c5ccccc5)cnnc4c3c2-c2ccccc2)cc1,-0.05% (inactive)
13,CCCCc1[nH]nc(-c2n[nH]c(CCCC)c2C)c1C,25.4% (inactive)
14,Cc1ccc(S(=O)(=O)OC(c2ccccc2)c2ccccc2)cc1,-7.05% (inactive)
15,S=C1NC=CC(S)N1 (stereo not given),-3.3% (inactive)
16,COc1cc(OC)c(NC(=O)C(Cl)(Cl)Cl)cc1Cl,4% (inactive)
17,CC(=O)OCC1OC(OC(C)=O)C(NC(=S)N(C)N=O)C(OC(C)=O)C1OC(C)=O (stereo not given),0.65% (inactive)
18,CCOC1=C/C(=N\NC(N)=O)CCC1,9.35% (inactive)
19,COc1cc2c(c(C3(O)C(=O)N(C)c4ccccc43)c1OC)OCO2 (stereo not given),1.95% (inactive)
20,C=C(Cl)C(C)(Cl)CCC(Cl)C(C)(C)Cl (stereo not given),21.9% (inactive)
